Consider 8 compounds from PubChem BioAssay (NCI).

About 83,000 compounds went through this panel and 20% of them were active in at least one assay; those are over-represented in the sample as a whole.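 Single-concentration screen, 48 h exposure, 96-well plates. Endpoint: percent growth. Below 10 = active.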 Unmarked numbers belong to inactive results. The source made the active and inactive calls.

Among the test systems are SK-MEL-2 melanoma; SN12C renal; UO-31 renal; TK-10 renal; ACHN renal; CAKI-1 renal; A498 renal; CCRF-CEM leukemia; MOLT-4 leukemia; RPMI-8226 leukemia; OVCAR-8 ovarian; OVCAR-5 ovarian; OVCAR-4 ovarian; SK-OV-3 ovarian; IGROV1 ovarian; OVCAR-3 ovarian; HS 578T breast; NCI/ADR-RES ovarian; SR leukemia.
Holding throughout (test): NCI-60 one-dose screen, 48 h (100 = growth as untreated, 0 = no growth, -100 = all killed)
Holding throughout (conditions): 10 µM unless noted

Consider `CC(=O)OC[Si](C)(C)c1ccccc1`, for which the growth with SK-MEL-2 melanoma was 126%; in the test with SN12C renal, 99.6%; in the test with UO-31 renal, 94.9%; in the test with TK-10 renal it was 107%; in the test on ACHN renal, 106%; in the test with CAKI-1 renal, 92.1%. For the same compound, the growth with A498 renal is 103%; in the test with CCRF-CEM leukemia it was 108%; with MOLT-4 leukemia it was 112%; with RPMI-8226 leukemia, 110%; in the test on OVCAR-8 ovarian it was 101%; in the test on OVCAR-5 ovarian, 108%. In addition, the growth in the test on OVCAR-4 ovarian is 103%; in the test on SK-OV-3 ovarian, 103%; in the test on IGROV1 ovarian, 114%; in the test on OVCAR-3 ovarian, 112%; in the test on HS 578T breast it was 103%; in the test with NCI/ADR-RES ovarian it was 112%.
Turning to `Cn1c(-c2nonc2NC(=O)c2ccc(F)cc2)nc2ccccc21`, the growth in the test with SK-MEL-2 melanoma was 112%; in the test on SN12C renal, 102%; with UO-31 renal, 91.2%; in the test with TK-10 renal it was 124%; with ACHN renal it was 112%; in the test with CAKI-1 renal, 105%. The growth was 85.6% in the test with A498 renal; 105% in the test with CCRF-CEM leukemia; -1.74% (active) in the test on MOLT-4 leukemia; 106% with RPMI-8226 leukemia; 96.6% with OVCAR-8 ovarian; 117% in the test with OVCAR-5 ovarian. For the same compound, the growth in the test on OVCAR-4 ovarian was 114%; in the test with SK-OV-3 ovarian, 111%; in the test on IGROV1 ovarian, 104%; with OVCAR-3 ovarian it was 119%; in the test with HS 578T breast, 110%; with NCI/ADR-RES ovarian, 106%.
With `Cc1cc2c(c(=O)o1)C(c1ccc(OC(=O)N3CCOCC3)cc1)C(C#N)=C(N)O2` (stereo unspecified), the growth was 91.3% in the test on SK-MEL-2 melanoma; 108% in the test on SN12C renal; 90.2% in the test with UO-31 renal; 95.6% in the test on TK-10 renal; 102% with ACHN renal; 95.2% in the test with CAKI-1 renal. The growth is 106% in the test on A498 renal; 111% in the test with CCRF-CEM leukemia; 98.3% with MOLT-4 leukemia; 109% with RPMI-8226 leukemia; 104% in the test on OVCAR-8 ovarian; 98.9% in the test with OVCAR-5 ovarian. In addition, the growth in the test with OVCAR-4 ovarian was 109%; in the test on SK-OV-3 ovarian, 101%; in the test on IGROV1 ovarian, 107%; in the test with OVCAR-3 ovarian it was 109%; with HS 578T breast it was 116%; with NCI/ADR-RES ovarian, 105%.
In the case of `N#CC1=C(N)OC2=C(C(=O)CCC2)C1c1ccco1` (stereo unspecified), the growth in the test with SK-MEL-2 melanoma is 97.8%; in the test with SN12C renal, 107%; with UO-31 renal it was 79.3%; in the test on TK-10 renal, 96.4%; with ACHN renal, 104%; in the test on CAKI-1 renal, 93%. For the same compound, the growth was 112% in the test on A498 renal; 107% in the test on CCRF-CEM leukemia; 97.9% in the test with MOLT-4 leukemia; 100% in the test with RPMI-8226 leukemia; 103% in the test with OVCAR-8 ovarian; 104% with OVCAR-5 ovarian. Further, the growth in the test with OVCAR-4 ovarian is 106%; with SK-OV-3 ovarian it was 98.2%; in the test on IGROV1 ovarian, 107%; in the test with OVCAR-3 ovarian it was 113%; with HS 578T breast, 115%; in the test on NCI/ADR-RES ovarian, 103%.
For `CCCCNC(=O)NS(=O)(=O)c1ccc(N2N=C(c3ccc(C)cc3C)CC2c2ccc(OC)cc2)cc1` (stereo unspecified), the growth was 81.3% in the test on SK-MEL-2 melanoma; 75% in the test with SN12C renal; 59.7% in the test with UO-31 renal; 88.7% with TK-10 renal; 64% with ACHN renal; 70.8% in the test on CAKI-1 renal. Moreover, the growth with A498 renal was 52.9%; in the test on CCRF-CEM leukemia it was 54.3%; in the test on MOLT-4 leukemia, 52.3%; in the test on RPMI-8226 leukemia it was 40.3%; in the test on OVCAR-8 ovarian it was 62.9%; in the test with OVCAR-5 ovarian it was 89.6%. The growth with OVCAR-4 ovarian was 68.4%; with SK-OV-3 ovarian it was 101%; in the test on IGROV1 ovarian, 98.9%; with OVCAR-3 ovarian it was 75.2%; in the test on HS 578T breast, 87.3%; with NCI/ADR-RES ovarian, 45%.
In the case of `COC1=CC(c2ccc[nH]2)=N/C1=C\c1[nH]c(C)c(CCCn2cc(CCCCCCCCC[C@@H]3Cc4cc(O)ccc4C4CC[C@]5(C)[C@@H](O)CC[C@H]5C43)nn2)c1C` (stereo partly specified), the growth in the test on SK-MEL-2 melanoma is 69.7%; in the test on SN12C renal, 62.4%; in the test with UO-31 renal it was 49.8%; in the test with TK-10 renal it was 109%; in the test on ACHN renal it was 40.8%; in the test on CAKI-1 renal, 71%. Besides, the growth in the test on A498 renal is 62.1%; with CCRF-CEM leukemia, 28.1%; in the test with MOLT-4 leukemia, 67.1%; with SR leukemia it was 66.7%; in the test on OVCAR-5 ovarian it was 32%; in the test with SK-OV-3 ovarian, 84%. The growth in the test on IGROV1 ovarian is 78.1%; with OVCAR-3 ovarian, 63.2%; in the test on HS 578T breast, 55.7%; with NCI/ADR-RES ovarian, 69.5%.
As for `Cc1ccc(Nc2ncnc3c2sc2ncccc23)cc1`, the growth was 118% with SK-MEL-2 melanoma; 98.4% in the test with SN12C renal; 90.9% in the test on UO-31 renal; 123% with TK-10 renal; 99.3% in the test with ACHN renal; 104% with CAKI-1 renal. The growth in the test on A498 renal is 67%; with CCRF-CEM leukemia, 116%; in the test with MOLT-4 leukemia, 51.1%; in the test with RPMI-8226 leukemia it was 105%; in the test on OVCAR-8 ovarian, 98.1%; with OVCAR-5 ovarian, 101%. The growth is 109% in the test on OVCAR-4 ovarian; 101% with SK-OV-3 ovarian; 105% with IGROV1 ovarian; 109% in the test on OVCAR-3 ovarian; 102% in the test on HS 578T breast; 98.8% in the test on NCI/ADR-RES ovarian.
Regarding `O=C(COc1ccccc1)N1N=C(c2ccc(Cl)cc2)CC1c1c[nH]c2ccccc12` (stereo unspecified), the growth with SK-MEL-2 melanoma is 85.3%; in the test on SN12C renal it was 62.7%; in the test on UO-31 renal, 25.7%; in the test with TK-10 renal, 93.6%; with ACHN renal, 60.8%; in the test with CAKI-1 renal it was 46%. In addition, the growth was 72.1% in the test with A498 renal; 11.3% in the test on CCRF-CEM leukemia; -8.31% (active) with MOLT-4 leukemia; 10.8% in the test with SR leukemia; 70.4% in the test on OVCAR-8 ovarian; 112% in the test on OVCAR-5 ovarian. Further, the growth in the test on SK-OV-3 ovarian was 81.4%; in the test on IGROV1 ovarian, 30.2%; with OVCAR-3 ovarian it was 77.9%; in the test with HS 578T breast it was 93.7%; with NCI/ADR-RES ovarian, 83%.
